The AC50 is the concentration at which the activity in the assay is half-maximal.

The whole screen tested about 16,000 compounds, of which about 5,100 (32%) were called active. Inconclusive results (about 25%) are left out. Calls follow the shape of the dose curve; as a rule, active = well fitted curve in the direction sought with a large enough effect; inconclusive = small, poorly fitted or top-dose-only effect, or effect the other way; inactive = no such curve, though single readings can be large or run the other way. Some of the results follow.

We go through 66 compounds from PubChem BioAssay AID1851 (National Center for Advancing Translational Sciences (NCATS), 2009).
% is scaled to controls: 0 for no effect and ±100 for the full control effect.

Sequence of Cytochrome P450 3A4 (Homo sapiens) (P08684 whole entry, looked up): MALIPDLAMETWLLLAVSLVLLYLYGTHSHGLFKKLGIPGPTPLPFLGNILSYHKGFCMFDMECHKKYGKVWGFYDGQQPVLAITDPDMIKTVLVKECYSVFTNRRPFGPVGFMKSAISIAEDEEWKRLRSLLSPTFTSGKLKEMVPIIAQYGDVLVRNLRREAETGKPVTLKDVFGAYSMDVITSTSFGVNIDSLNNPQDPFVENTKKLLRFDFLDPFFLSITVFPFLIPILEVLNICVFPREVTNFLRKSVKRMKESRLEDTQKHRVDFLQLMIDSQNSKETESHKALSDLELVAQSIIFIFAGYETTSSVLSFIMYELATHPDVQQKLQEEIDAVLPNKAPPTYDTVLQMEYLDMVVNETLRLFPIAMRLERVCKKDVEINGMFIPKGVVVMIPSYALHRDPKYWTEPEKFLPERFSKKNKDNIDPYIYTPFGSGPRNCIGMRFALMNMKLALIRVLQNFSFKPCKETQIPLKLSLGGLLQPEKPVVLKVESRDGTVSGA

This assay concerns the target Cytochrome P450 3A4 (Homo sapiens) (UniProt P08684). In words: Cytochrome panel assay with activity outcomes. The settings on record: recombinant CYP, pro-luciferin dealkylation, luminescence, p450-cyp3a4; series mostly up to 57.1 µM; activity, negative = inhibition: at the top concentration.
As for `C=CCOc1cccc(/C=N/NC(=O)C(=O)NCc2ccco2)c1`, the “activity, negative = inhibition” value is -17.7% (inactive).

Regarding `Cc1nnsc1SCC(=O)O`, the “activity, negative = inhibition” value was -4.96% (inactive).

In the case of `Cc1ccc(CN2C(=O)CCC2C(=O)NCc2cccnc2)cc1` (stereo unspecified), the concentration at half-maximal activity (AC50) is 2.24 µM (active).

As to `CN(C)S(=O)(=O)c1ccc2c(c1)/C(=C/c1cc3c([nH]1)CCCC3)C(=O)N2`, the AC50 is 5.01 µM (active).

As for `Cc1ccc(Oc2cc(N3CCOCC3)nc(-c3ccccc3)n2)cc1`, the AC50 is 14.1 µM (active).

`COc1ccc2c(c1[N+](=O)[O-])CCC/C2=N/OC(=O)c1cccc2ccccc12`: the activity, negative = inhibition was 0.913% [at 2.29 µM] (inactive).

Turning to `C=CCNCCCCOc1c(Cl)cc(C)cc1Br`, the concentration at half-maximal activity (AC50) is 14.1 µM (active).

Regarding `COc1cccc(-c2nc(NCCc3c[nH]c4ccc(OC)cc34)c3ccccc3n2)c1`, the half-maximal activity concentration (AC50) is 2 µM (active).

For the compound `COc1ccc(-c2nc3cnc(N(C)C)nc3n(CCc3ccccc3)c2=O)cc1`, the “activity, negative = inhibition” value is -16.1% (inactive).

As to `COc1ccc(/C=C2\N=C(c3c(-c4ccccc4)noc3C)OC2=O)cc1OC`, the AC50 result was “inactive”.

In the case of `COc1ccc(NC(=O)c2ncn[nH]2)cc1`, the “activity, negative = inhibition” value is -23.5% (inactive).

`Cc1ccc(Nc2ncccc2C(=O)NCc2cccs2)c(C)c1`: the half-maximal activity concentration (AC50) is 12.6 µM (active).

With `Cc1cccc(CNc2ccnc(-c3ccoc3)n2)c1`, the AC50 was 1 µM (active).

Turning to `Cn1nc(C(F)(F)F)c(/C=N/OCc2c(Cl)cccc2Cl)c1Cl`, the “activity, negative = inhibition” value was -24.6% (inactive).

As for `COc1ccc(C2CC(=O)CC(=O)C2n2cncn2)cc1` (stereo unspecified), the half-maximal activity concentration (AC50) is 2.24 µM (active).

`Cc1cccc(NC(=O)c2onc3c2CCCC3)c1C`: the “activity, negative = inhibition” value was -26.3% (inactive).

Turning to `Cc1cnc(CNc2ccnc(-c3cccc(NS(C)(=O)=O)c3)n2)cn1`, the AC50 was 15.8 µM (active).

For `COc1cccc(-c2cc(NCc3cccnc3)ncn2)c1`, the concentration at half-maximal activity (AC50) was 3.98 µM (active).

As for `Cc1ccc(-c2nn(-c3ccccc3)cc2/C=N/NS(=O)(=O)c2ccccc2)cc1`, the activity, negative = inhibition was -20.9% [at 2.29 µM] (inactive).

Regarding `O=C(O)C[C@@H](C(=O)O)c1ccccc1[N+](=O)[O-]`, the activity, negative = inhibition was 0.874% [at 11.4 µM] (inactive).

`COc1cccc(NC(=O)COC(=O)c2c3c(nc4ccccc24)CCC(C)C3)c1` (stereo unspecified): the AC50 is 3.55 µM (active).

Regarding `O=c1c2ccccc2nnn1CSc1nnc(COc2ccc(Cl)cc2)n1Cc1ccco1`, the half-maximal activity concentration (AC50) was 12.6 µM (active).

Regarding `Cc1n[nH]c2ccccc2c1=O`, the activity, negative = inhibition was -6.8% [at 11.4 µM] (inactive).

Regarding `N#CCCn1c(=O)c(-c2cccc(C#N)c2)nc2cnc(Oc3ccccc3)nc21`, the “activity, negative = inhibition” value was -12.2% (inactive).

Turning to `C/C(CCN1CCCCc2nc(C)c(C)cc21)=N\OC[C@@H](O)COCc1ccco1`, the AC50 is 3.98 µM (active).

On to `NCC(=O)Nc1ccccc1`, for which the activity, negative = inhibition was -12.7% [at 11.4 µM] (inactive).

`CO[C@H]1COC(=O)[C@H](C)NC(=O)C/C=C\[C@@H](C)[C@@H](NS(=O)(=O)c2ccc(C)cc2)COC(=O)C/C=C\[C@@H]1C`: the AC50 was 3.98 µM (active).

In the case of `O=S(=O)(c1ccccc1)N1CCC2(CCCN(C(c3ccccc3)c3ccccc3)C2)CC1`, the half-maximal activity concentration (AC50) was 2 µM (active).

Take `CCOC(=O)c1oc2nc(CC(C)C)c3c(c2c1N)CCC3`: the AC50 was 3.16 µM (active).

Consider `COc1cccc(CNCCc2c[nH]c3ccccc23)c1OCc1ccccc1F`, for which the AC50 was 4.47 µM (active).

As to `O=C(NCC1COc2ccccc2O1)C1C2C=CC3(CN(Cc4cccs4)C(=O)C13)O2` (stereo unspecified), the activity, negative = inhibition is -13.1% [at 2.29 µM] (inactive).

As to `FC(F)(F)c1ccccc1-c1ccc2ncnc(NCc3cccs3)c2c1`, the AC50 is 5.01 µM (active).

With `CCN1CCCC1CNC(=O)CCNC(=O)c1cc(OC)c(OC)c(OC)c1` (stereo unspecified), the “activity, negative = inhibition” value is -29.8% (inactive).

`CN1CCCC1CCNC1C2CC3CC(C2)CC1C3` (stereo unspecified): the activity, negative = inhibition is -0.75% [at 2.29 µM] (inactive).

On to `C=CCn1c(SCc2ccc3c(c2)OCO3)nc2scc(-c3ccco3)c2c1=O`, for which the AC50 is 2.82 µM (active).

With `COCCNc1ncnc2ccc(-c3cccc(NS(C)(=O)=O)c3)cc12`, the AC50 was 15.8 µM (active).

With `CS(=O)(=O)Nc1cccc(-c2nc(N3CCNCC3)c3ccccc3n2)c1`, the “activity, negative = inhibition” value was -27.7% (inactive).

As to `CC(N)=NCCCC[C@H](N)C(=O)O`, the “activity, negative = inhibition” value was -19% (inactive).

For `CCCCCCCCCCCCCCCC(=O)NC(C)C`, the “activity, negative = inhibition” value is -13.2% (inactive).

On to `O=C(CNS(=O)(=O)c1ccc(Br)s1)N1CCC(N2CCCCC2)CC1`, for which the “activity, negative = inhibition” value was -12.4% (inactive).

In the case of `CC(C)(C)OC(=O)[C@H]([C@@H]1N[C@@H](C(=O)O)C(C)(C)S1)N1C(=O)c2ccccc2C1=O`, the activity, negative = inhibition was -8.52% [at 11.4 µM] (inactive).

With `OC[C@@H]1O[C@@H](n2cnc3c(NC4CCCCC4)ncnc32)[C@@H](O)[C@H]1O`, the “activity, negative = inhibition” value was -10.8% (inactive).

Regarding `CC1CCCC(C)N1CC(O)COCC1COc2ccccc2O1` (stereo unspecified), the “activity, negative = inhibition” value is 7.88% (inactive).

`Cc1nn(-c2ccc(Cl)cc2)c2sc(C(=O)c3c(N)n(C)c(=O)n(C)c3=O)cc12`: the activity, negative = inhibition is 7.37% [at 2.29 µM] (inactive).

For `O=c1cc(-c2ccccc2)[nH]c2nc(Cl)ccc12`, the “activity, negative = inhibition” value is -5.23% (inactive).

Turning to `CCCCOC(=O)Nc1ccc(C)c(Cl)c1`, the “activity, negative = inhibition” value was -24.3% (inactive).

Take `COC(=O)C(C)(C(=O)OC)c1ccc([N+](=O)[O-])cn1`: the “activity, negative = inhibition” value is -3.67% (inactive).

Consider `CCNc1nc(Oc2c(Cl)cccc2Cl)cc(C(F)(F)F)n1`, for which the “activity, negative = inhibition” value is -8.36% (inactive).

As to `COc1ccc(-c2cc(C(F)(F)F)nc(N3CCOCC3)n2)cc1OC`, the concentration at half-maximal activity (AC50) was 15.8 µM (active).

Turning to `COCCn1c(=O)cnc2cnc(Nc3ccccc3)nc21`, the “activity, negative = inhibition” value was -22.2% (inactive).

Regarding `Cc1ccc2nc(C3CCCN(C(=S)Nc4ccccc4C)C3)[nH]c2c1` (stereo unspecified), the AC50 was 6.31 µM (active).

Regarding `OC[C@@H](O)CNc1ncnc2ccccc12`, the activity, negative = inhibition was 3.9% [at 11.4 µM] (inactive).

Turning to `COc1ccc(C)cc1NC(=O)CSc1nnc(-c2ccc(OC)c(OC)c2)n1N`, the concentration at half-maximal activity (AC50) was 7.94 µM (active).

On to `C#CCCCO/N=C1/C[C@@H](O)[C@@H](O)[C@@H]2[C@@H]3C(=O)N([C@@H](C)c4ccccc4)C(=O)[C@H]3CC[C@H]12`, for which the AC50 is 3.98 µM (active).

As for `Oc1ccccc1CNn1cnnc1`, the “activity, negative = inhibition” value is -12.2% (inactive).

Regarding `CC(=O)OC[C@H]1O[C@@H](O/N=C(\C)CCC(=O)OC[C@@H]2O[C@H](C#Cc3ccccc3)C=C[C@@H]2Oc2ccc(C)cc2)[C@H](OC(C)=O)[C@@H](OC(C)=O)[C@H]1OC(C)=O`, the concentration at half-maximal activity (AC50) was 3.16 µM (active).

Take `CCOC(=O)C1(S(=O)(=O)c2ccc(Cl)cc2)CCN(Cc2ccc(Cl)cc2)CC1`: the half-maximal activity concentration (AC50) is 7.08 µM (active).

For the compound `COc1ccc(C(=O)COC(=O)c2ccc(NC(=O)c3ccccc3)cc2)cc1`, the “activity, negative = inhibition” value is 7.44% (inactive).

`CCOC(=O)c1cnn(-c2cc(Oc3ccccc3)ncn2)c1N`: the “activity, negative = inhibition” value is 19% (inactive).

With `Cc1ccc(SCC(=O)NNC(=O)C2CCCCC2)cc1`, the AC50 was 7.94 µM (active).

`CCOC(=O)COc1c(C=O)cc(Br)cc1OC`: the “activity, negative = inhibition” value was -7.04% (inactive).

Take `Cc1ccccc1OCCCN1CCCC1`: the “activity, negative = inhibition” value was -1.3% (inactive).

On to `Cc1ccc(C(C(=O)NCc2ccco2)N(C(=O)CNC(=O)c2cccs2)c2ccc(C)cc2C)cc1` (stereo unspecified), for which the AC50 is 1 µM (active).

Turning to `CC(=O)N[C@H](Cc1ccc(O)cc1)C(=O)O`, the “activity, negative = inhibition” value was -12.2% [at 11.4 µM] (inactive).

On to `Cc1ccc(C2C(C(=O)c3sc(C)nc3C)=C(O)C(=O)N2CCN2CCOCC2)o1` (stereo unspecified), for which the “activity, negative = inhibition” value is -18.5% (inactive).

Take `O=C(Oc1ccccc1)N1CCC2(CC1)CCN(c1ccncc1)CC2`: the “activity, negative = inhibition” value is -14.1% (inactive).
